# Data taken from paper PMC7862700, “An all-to-all approach to the identification of sequence-specific readers for epigenetic DNA modifications on cytosine”.
# Legend:
# Test in all cases: DAPPL (digital affinity profiling via proximity ligation, sequencing); 10 mM Tris-HCl pH 7.5, 50 mM NaCl, 1 mM DTT, 4% glycerol, room temperature, 30 min; GST-TFs on glutathione beads, 16-mer random dsDNA library, 0.1% formaldehyde crosslink after washing; high values mean tight binding
# FLI1 = molecular target: T1, FLI1 (Homo sapiens, UniProt Q01543 1-452); conditions: protein: recombinant; tags: N-terminal GST; dsDNA, one strand shown
# T1 sequence: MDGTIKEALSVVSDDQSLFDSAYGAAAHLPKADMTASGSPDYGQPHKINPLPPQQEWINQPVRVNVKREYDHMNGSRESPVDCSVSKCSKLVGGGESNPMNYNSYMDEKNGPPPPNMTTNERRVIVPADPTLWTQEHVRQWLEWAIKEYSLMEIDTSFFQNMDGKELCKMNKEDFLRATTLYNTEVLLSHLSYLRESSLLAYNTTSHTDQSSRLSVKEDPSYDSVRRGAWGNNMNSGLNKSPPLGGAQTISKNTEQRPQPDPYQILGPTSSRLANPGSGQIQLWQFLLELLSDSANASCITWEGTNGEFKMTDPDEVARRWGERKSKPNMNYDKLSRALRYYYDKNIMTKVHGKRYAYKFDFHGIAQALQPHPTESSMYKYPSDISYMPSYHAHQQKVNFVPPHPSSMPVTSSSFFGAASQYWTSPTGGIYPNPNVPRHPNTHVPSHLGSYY
# How it was run: (§1)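 GST fusions of human transcription factors were expressed in yeast and captured with glutathione beads. Once given DNA barcodes and pooled alongside a tag-only sample, they were incubated for 30 min at room temperature with 200 nmole of a random double-stranded 16-mer DNA library in Tris/NaCl/DTT/glycerol buffer, then washed, crosslinked (0.1% formaldehyde), proximity-ligated, PCR-amplified and sequenced on an Illumina NextSeq500. The binding signal of each hexamer is its read frequency for a factor divided by its frequency for the tag-only sample.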
# ELK1 = molecular target: T2, ELK1 (Homo sapiens, UniProt P19419 1-428); conditions: protein: recombinant; tags: N-terminal GST; dsDNA, one strand shown
# T2 sequence: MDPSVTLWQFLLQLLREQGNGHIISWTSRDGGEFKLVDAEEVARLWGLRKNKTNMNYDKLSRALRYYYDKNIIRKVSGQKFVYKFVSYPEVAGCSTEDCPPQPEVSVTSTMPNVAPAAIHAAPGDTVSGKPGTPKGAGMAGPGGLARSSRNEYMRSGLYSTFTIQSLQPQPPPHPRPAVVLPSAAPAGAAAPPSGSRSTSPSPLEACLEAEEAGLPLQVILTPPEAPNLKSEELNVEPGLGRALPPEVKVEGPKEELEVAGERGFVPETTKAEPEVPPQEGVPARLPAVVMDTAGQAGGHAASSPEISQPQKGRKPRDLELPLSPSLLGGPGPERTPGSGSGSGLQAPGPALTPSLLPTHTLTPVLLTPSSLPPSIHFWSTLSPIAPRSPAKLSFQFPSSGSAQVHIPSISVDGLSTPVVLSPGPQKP
# How it was run: as §1
# GABPA = molecular target: T3, GABPA (Homo sapiens, UniProt Q06546 1-454); conditions: protein: recombinant; tags: N-terminal GST; dsDNA, one strand shown
# T3 sequence: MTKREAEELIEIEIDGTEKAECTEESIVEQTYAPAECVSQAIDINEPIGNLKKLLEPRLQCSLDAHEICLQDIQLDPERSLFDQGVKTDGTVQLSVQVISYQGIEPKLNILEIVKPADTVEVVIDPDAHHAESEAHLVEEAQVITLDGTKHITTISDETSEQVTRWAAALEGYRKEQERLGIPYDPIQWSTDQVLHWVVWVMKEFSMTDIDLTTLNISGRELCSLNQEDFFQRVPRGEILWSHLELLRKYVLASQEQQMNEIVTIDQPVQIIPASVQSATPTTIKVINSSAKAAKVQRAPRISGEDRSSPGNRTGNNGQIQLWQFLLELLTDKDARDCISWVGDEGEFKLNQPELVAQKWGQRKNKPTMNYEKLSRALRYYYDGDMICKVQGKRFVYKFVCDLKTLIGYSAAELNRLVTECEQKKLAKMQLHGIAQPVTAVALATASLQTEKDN
# How it was run: as §1
# ERG = molecular target: T4, ERG (Homo sapiens, UniProt P11308 1-479); conditions: protein: recombinant; tags: N-terminal GST; dsDNA, one strand shown
# T4 sequence: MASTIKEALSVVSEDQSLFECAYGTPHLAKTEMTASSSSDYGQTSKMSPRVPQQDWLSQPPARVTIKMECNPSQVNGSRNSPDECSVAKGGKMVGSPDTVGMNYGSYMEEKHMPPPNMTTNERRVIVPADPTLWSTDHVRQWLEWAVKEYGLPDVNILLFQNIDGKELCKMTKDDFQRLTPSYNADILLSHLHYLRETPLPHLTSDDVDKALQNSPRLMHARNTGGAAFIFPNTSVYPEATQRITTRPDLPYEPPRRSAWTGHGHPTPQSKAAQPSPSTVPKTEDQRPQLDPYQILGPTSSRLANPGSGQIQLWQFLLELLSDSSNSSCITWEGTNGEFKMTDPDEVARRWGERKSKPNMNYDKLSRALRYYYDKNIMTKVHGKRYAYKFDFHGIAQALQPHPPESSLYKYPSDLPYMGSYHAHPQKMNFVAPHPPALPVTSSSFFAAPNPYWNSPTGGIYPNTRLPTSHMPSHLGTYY
# How it was run: as §1
# ELF1 = ELF1 (Homo sapiens, UniProt P32519 1-619); conditions: protein: recombinant; tags: N-terminal GST; dsDNA, one strand shown
# Sequence of ELF1 (P32519 whole entry): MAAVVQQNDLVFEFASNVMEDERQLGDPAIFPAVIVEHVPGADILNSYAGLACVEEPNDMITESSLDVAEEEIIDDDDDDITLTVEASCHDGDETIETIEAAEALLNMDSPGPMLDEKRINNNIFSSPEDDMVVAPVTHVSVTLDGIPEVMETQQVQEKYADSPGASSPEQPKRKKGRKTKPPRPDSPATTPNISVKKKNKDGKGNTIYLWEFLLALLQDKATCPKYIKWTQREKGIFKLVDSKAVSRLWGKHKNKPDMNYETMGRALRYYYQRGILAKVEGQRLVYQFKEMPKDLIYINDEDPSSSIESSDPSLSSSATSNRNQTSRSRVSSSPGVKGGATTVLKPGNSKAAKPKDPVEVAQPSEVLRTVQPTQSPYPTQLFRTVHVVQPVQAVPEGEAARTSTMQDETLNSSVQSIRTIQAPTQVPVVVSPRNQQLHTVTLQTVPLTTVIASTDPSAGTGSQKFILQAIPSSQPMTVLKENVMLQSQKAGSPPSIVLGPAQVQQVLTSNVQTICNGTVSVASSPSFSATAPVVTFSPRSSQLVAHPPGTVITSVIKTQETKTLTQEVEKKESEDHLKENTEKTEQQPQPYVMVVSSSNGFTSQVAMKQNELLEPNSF
# How it was run: as §1
# EHF = molecular target: T5, EHF (Homo sapiens, UniProt Q9NZC4 1-300); conditions: protein: recombinant; tags: N-terminal GST; dsDNA, one strand shown
# T5 sequence: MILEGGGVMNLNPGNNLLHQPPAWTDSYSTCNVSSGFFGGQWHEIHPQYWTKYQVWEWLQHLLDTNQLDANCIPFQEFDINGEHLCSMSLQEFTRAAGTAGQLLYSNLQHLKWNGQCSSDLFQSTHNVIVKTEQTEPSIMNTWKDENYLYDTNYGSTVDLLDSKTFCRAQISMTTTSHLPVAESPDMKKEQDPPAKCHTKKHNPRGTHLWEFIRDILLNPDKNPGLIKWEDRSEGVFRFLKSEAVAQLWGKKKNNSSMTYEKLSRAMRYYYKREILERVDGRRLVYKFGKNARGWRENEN
# How it was run: as §1
# SPI1 = SPI1 (Homo sapiens, UniProt P17947 1-270); conditions: protein: recombinant; tags: N-terminal GST; dsDNA, one strand shown
# How it was run: as §1
# SPIB = SPIB (Homo sapiens, UniProt Q01892 1-262); conditions: protein: recombinant; tags: N-terminal GST; dsDNA, one strand shown
# Sequence of SPIB (Q01892 whole entry): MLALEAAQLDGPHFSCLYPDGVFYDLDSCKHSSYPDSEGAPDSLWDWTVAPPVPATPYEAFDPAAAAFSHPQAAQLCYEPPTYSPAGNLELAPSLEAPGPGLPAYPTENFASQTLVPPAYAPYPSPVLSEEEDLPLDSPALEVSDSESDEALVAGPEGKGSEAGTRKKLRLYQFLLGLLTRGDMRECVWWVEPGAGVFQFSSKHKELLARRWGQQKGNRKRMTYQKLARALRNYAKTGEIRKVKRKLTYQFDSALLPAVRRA
# How it was run: as §1
# ELK3 = molecular target: T6, ELK3 (Homo sapiens, UniProt P41970 1-407); conditions: protein: recombinant; tags: N-terminal GST; dsDNA, one strand shown
# T6 sequence: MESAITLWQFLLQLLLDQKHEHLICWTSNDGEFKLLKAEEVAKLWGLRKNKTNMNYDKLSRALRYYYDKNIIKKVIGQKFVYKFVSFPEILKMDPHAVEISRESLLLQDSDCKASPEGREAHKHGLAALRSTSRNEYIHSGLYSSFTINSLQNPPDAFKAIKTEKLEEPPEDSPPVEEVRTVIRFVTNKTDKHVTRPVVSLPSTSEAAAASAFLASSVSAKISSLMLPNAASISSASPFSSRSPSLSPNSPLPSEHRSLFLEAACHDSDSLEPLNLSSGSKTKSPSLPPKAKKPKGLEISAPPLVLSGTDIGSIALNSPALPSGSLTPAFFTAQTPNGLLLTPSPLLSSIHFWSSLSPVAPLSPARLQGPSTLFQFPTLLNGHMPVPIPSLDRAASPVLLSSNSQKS
# How it was run: as §1
# FEV = molecular target: T7, FEV (Homo sapiens, UniProt Q99581 1-238); conditions: protein: recombinant; tags: N-terminal GST; dsDNA, one strand shown
# T7 sequence: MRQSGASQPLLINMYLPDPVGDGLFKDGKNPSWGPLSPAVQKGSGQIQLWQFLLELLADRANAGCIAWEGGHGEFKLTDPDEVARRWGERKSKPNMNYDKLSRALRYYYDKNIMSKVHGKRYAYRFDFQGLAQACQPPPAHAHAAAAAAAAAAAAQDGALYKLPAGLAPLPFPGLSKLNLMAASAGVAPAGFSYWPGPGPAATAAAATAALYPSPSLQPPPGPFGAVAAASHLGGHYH
# How it was run: as §1
# ETV5 = ETV5 (Homo sapiens, UniProt P41161 1-510); conditions: protein: recombinant; tags: N-terminal GST; dsDNA, one strand shown
# Sequence of ETV5 (P41161 whole entry): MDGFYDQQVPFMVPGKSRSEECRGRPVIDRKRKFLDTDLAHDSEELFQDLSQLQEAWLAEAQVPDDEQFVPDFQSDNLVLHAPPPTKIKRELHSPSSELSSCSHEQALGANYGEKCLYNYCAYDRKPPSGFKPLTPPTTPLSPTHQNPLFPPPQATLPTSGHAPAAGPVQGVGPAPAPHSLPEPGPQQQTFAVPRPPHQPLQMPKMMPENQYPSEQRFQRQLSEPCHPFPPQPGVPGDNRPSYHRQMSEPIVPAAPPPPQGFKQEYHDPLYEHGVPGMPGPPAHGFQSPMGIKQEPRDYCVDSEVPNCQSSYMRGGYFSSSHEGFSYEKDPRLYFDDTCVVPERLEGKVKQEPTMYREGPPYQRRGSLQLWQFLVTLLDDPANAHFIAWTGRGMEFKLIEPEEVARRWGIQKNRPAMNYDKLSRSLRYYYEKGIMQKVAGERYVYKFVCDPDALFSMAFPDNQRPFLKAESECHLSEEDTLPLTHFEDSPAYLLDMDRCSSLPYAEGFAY
# How it was run: as §1
# HSF1 = HSF1 (Homo sapiens, UniProt Q00613 1-529); conditions: protein: recombinant; tags: N-terminal GST; chain copies: 3; dsDNA, one strand shown
# Sequence of HSF1 (Q00613 whole entry): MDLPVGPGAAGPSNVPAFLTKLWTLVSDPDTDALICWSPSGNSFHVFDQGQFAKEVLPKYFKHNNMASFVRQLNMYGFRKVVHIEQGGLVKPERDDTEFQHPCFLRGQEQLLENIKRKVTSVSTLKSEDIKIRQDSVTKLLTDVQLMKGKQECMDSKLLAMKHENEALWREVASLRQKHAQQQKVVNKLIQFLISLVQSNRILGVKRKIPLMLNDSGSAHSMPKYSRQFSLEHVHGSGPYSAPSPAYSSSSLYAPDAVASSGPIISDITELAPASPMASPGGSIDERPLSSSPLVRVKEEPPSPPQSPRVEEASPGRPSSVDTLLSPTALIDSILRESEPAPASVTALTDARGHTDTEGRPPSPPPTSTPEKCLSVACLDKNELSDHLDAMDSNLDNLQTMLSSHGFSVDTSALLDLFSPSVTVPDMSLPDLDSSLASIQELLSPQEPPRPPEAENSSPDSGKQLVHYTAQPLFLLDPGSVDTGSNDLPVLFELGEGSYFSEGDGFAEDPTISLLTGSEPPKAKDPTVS
# How it was run: as §1
# SPIC = molecular target: T8, SPIC (Homo sapiens, UniProt Q8N5J4 1-248); conditions: protein: recombinant; tags: N-terminal GST; dsDNA, one strand shown
# T8 sequence: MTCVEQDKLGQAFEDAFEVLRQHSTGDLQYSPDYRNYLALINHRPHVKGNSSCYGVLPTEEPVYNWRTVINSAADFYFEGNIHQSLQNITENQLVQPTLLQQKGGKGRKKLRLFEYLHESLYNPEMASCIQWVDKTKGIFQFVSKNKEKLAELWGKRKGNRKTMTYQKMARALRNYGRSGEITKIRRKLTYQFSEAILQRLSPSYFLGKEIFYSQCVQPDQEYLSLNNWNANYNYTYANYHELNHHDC
# How it was run: as §1
# ELF4 = ELF4 (Homo sapiens, UniProt Q99607 1-663); conditions: protein: recombinant; tags: N-terminal GST; dsDNA, one strand shown
# Sequence of ELF4 (Q99607 whole entry): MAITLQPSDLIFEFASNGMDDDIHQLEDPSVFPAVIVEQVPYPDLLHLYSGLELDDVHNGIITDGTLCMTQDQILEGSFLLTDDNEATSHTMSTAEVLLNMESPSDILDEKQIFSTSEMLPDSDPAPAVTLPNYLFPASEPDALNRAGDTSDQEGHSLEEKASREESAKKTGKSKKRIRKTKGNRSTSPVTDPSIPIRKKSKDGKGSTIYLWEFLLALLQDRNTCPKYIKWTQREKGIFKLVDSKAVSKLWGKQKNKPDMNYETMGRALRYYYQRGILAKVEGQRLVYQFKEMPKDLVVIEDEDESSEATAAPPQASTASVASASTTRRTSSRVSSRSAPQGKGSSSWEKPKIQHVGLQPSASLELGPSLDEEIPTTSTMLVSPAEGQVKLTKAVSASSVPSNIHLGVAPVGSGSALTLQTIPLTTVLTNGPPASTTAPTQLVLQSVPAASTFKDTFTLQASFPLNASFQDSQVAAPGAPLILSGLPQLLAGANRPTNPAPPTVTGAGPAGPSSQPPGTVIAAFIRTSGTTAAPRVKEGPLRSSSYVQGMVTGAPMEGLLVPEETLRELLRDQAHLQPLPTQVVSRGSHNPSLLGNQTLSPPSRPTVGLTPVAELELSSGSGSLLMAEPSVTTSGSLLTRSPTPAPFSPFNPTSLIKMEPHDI
# How it was run: as §1
# ELK4 = molecular target: T9, ELK4 (Homo sapiens, UniProt P28324-2 1-405); conditions: protein: recombinant; tags: N-terminal GST; dsDNA, one strand shown
# T9 sequence: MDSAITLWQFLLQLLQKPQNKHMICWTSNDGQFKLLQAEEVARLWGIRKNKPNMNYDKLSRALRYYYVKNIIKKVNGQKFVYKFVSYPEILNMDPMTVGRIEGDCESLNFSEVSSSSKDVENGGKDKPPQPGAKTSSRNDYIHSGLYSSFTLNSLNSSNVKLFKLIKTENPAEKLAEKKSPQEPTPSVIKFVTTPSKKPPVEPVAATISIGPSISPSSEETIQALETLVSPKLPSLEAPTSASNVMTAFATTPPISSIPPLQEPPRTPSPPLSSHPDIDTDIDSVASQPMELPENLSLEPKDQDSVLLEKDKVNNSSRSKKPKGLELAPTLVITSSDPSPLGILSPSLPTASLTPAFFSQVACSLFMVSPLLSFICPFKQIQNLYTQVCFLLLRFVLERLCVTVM
# How it was run: as §1
# ETV2 = molecular target: T10, ETV2 (Homo sapiens, UniProt O00321 1-342); conditions: protein: recombinant; tags: N-terminal GST; dsDNA, one strand shown
# T10 sequence: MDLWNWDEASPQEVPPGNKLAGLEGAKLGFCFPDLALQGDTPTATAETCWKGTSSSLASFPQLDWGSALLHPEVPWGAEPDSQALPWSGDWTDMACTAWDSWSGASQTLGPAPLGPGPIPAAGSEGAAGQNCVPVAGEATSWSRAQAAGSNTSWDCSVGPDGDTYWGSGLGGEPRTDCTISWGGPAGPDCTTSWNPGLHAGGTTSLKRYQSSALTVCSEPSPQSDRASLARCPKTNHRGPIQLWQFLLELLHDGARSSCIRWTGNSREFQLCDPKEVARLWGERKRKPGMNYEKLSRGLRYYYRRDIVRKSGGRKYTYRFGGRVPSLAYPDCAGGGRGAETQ
# How it was run: as §1
# ELF3 = molecular target: T11, ELF3 (Homo sapiens, UniProt P78545 1-371); conditions: protein: recombinant; tags: N-terminal GST; dsDNA, one strand shown
# T11 sequence: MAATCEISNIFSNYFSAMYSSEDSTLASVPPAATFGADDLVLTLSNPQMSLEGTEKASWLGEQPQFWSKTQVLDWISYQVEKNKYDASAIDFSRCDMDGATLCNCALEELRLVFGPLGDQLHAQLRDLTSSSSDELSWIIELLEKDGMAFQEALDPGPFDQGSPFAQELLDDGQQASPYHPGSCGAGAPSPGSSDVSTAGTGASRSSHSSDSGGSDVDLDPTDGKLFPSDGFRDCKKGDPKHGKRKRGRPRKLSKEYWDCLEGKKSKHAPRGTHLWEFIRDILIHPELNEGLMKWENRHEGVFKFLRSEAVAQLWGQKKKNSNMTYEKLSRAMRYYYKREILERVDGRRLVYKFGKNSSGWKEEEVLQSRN
# How it was run: as §1
# CRX = CRX (Homo sapiens, UniProt O43186 1-299); conditions: protein: recombinant; tags: N-terminal GST; dsDNA, one strand shown
# Sequence of CRX (O43186 whole entry): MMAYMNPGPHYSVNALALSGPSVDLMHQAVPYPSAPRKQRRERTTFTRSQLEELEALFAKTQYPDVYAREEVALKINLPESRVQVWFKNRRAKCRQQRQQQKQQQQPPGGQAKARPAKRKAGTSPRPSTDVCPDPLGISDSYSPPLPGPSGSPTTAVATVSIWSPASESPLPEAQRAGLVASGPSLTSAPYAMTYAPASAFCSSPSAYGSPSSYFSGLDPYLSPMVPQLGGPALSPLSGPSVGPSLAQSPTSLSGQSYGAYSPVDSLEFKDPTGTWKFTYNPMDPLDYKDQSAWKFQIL
# How it was run: as §1
# ETV1 = ETV1 (Homo sapiens, UniProt P50549 1-477); conditions: protein: recombinant; tags: N-terminal GST; dsDNA, one strand shown
# Sequence of ETV1 (P50549 whole entry): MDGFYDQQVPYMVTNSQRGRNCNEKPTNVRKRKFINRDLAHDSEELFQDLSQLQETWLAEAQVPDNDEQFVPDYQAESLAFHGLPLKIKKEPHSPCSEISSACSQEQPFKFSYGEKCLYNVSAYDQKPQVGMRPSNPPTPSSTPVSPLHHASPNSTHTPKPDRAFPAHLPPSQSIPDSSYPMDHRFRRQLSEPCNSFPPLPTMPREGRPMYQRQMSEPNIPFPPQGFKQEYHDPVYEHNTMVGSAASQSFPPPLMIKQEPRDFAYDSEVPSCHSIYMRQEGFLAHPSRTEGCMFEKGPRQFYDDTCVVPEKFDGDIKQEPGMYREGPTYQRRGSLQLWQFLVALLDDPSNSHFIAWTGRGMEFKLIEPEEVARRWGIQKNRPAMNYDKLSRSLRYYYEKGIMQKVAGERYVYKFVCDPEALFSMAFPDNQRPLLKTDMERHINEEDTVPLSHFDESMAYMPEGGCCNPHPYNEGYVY
# How it was run: as §1
sequence,measurement,setting,value
TACTCG,binding signal,FLI1,"1.33 fold enrichment (6-mer frequency, TF over GST control)"
same,binding signal,ELK1,"1.29 fold enrichment (6-mer frequency, TF over GST control)"
same,binding signal,GABPA,"1.34 fold enrichment (6-mer frequency, TF over GST control)"
same,binding signal,ERG,"1.14 fold enrichment (6-mer frequency, TF over GST control)"
same,binding signal,ELF1,"1.34 fold enrichment (6-mer frequency, TF over GST control)"
same,binding signal,EHF,"1.16 fold enrichment (6-mer frequency, TF over GST control)"
same,binding signal,SPI1,"1.22 fold enrichment (6-mer frequency, TF over GST control)"
same,binding signal,SPIB,"1.18 fold enrichment (6-mer frequency, TF over GST control)"
same,binding signal,ELK3,"1.22 fold enrichment (6-mer frequency, TF over GST control)"
same,binding signal,FEV,"1.23 fold enrichment (6-mer frequency, TF over GST control)"
same,binding signal,ETV5,"1.28 fold enrichment (6-mer frequency, TF over GST control)"
same,binding signal,HSF1,"1.72 fold enrichment (6-mer frequency, TF over GST control)"
same,binding signal,SPIC,"1.25 fold enrichment (6-mer frequency, TF over GST control)"
same,binding signal,ELF4,"1.22 fold enrichment (6-mer frequency, TF over GST control)"
same,binding signal,ELK4,"1.3 fold enrichment (6-mer frequency, TF over GST control)"
same,binding signal,ETV2,"1.19 fold enrichment (6-mer frequency, TF over GST control)"
same,binding signal,ELF3,"1.29 fold enrichment (6-mer frequency, TF over GST control)"
same,binding signal,CRX,"1.38 fold enrichment (6-mer frequency, TF over GST control)"
same,binding signal,ETV1,"1.26 fold enrichment (6-mer frequency, TF over GST control)"
